Hits are enriched below; roughly 0.71% of the tested compounds scored in any of these assays.
Hsp90 inh – tumor Hsp90 inhibitors, primary screen, cell lysate, fluorescence polarization, NCI-N417 lysate | AID 429, 2006 | inhibition, % at 30 µM | actives 0.35% (n = 64,000) | Heat shock protein HSP 90-alpha (Homo sapiens), P07900 | Cy3B-geldanamycin FP displacement;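 active = inhibition above 50%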
CatS inh – inhibitors of human cathepsin S, biochemical, compound mixtures | P25774 | recombinant cathepsin S, AMC dipeptide fluorescence, pooled mixtures | inhibition, %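 (tested at 5 µM per compound within 10-compound mixtures)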 | actives 0.06% (n = 62,000); in the data active = inhibition above about 32%, passing the limit was not always enough; inconclusive = no clear call, values can overlap the other calls
Target sequence (P25774 115-331 limits assumed): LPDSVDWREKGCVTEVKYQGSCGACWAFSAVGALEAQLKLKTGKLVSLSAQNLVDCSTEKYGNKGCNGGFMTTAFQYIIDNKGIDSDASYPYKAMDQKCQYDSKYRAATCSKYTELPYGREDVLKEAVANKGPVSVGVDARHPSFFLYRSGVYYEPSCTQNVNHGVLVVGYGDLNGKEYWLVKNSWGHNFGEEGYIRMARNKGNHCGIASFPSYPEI
Htt clearance – clearance of mutant huntingtin inclusions, primary screen, imaging, HeLa Exon1htt(103Q)mCFP, confocal imaging | aggregate imaging; zero = plate's median compound well | inhibition, % at 1.5 µM | actives 0.42% (n = 47,000) | AID 853, 2007;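 active = inhibition of aggregate fluorescence above about 70%, also judged a hit by eye on the cell image, limit read from the data, passing the limit was not always enough; inconclusive = no rule stated for this call; inactive = not judged a hit on image review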;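 note: cells exposed to compound for three days before fixation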
CatB inh – human cathepsin B inhibitors, primary screen, biochemical, fluorogenic substrate; P07858; purified cathepsin B, fluorescence; inhibition, %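 (tested at 10 µM)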; actives 0.1% (n = 63,000); AID 453, 2006; in the data active = inhibition above about 21%
CatB mixtures – cathepsin B inhibitors from pooled compounds, primary screen, biochemical, compound mixtures, AMC fluorescence; P07858; Purified cathepsin B, AMC dipeptide fluorescence; inhibition, %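 (ten-compound pools at 5 µM per compound and 50 µM total)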; actives 0.06% (n = 62,000); AID 488, 2006; in the data active = inhibition above about 22%, passing the limit was not always enough; inconclusive = no clear call, values can overlap the other calls
CatL inh – inhibitors of human cathepsin L, biochemical; Procathepsin L (Homo sapiens), P07711; actives 0.17% (n = 58,000); inhibition, %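 (tested at 10 µM)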; AID 460, 2006; purified cathepsin L, fluorogenic substrate, fluorescence; in the data active = inhibition above about 45%
Target sequence (P07711 114-288 limits assumed): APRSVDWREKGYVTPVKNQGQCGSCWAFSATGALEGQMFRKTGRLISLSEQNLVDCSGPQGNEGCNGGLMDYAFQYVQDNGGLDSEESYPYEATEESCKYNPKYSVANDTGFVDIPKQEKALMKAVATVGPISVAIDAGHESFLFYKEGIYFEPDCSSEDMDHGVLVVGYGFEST
Target sequence (P07711 292-333 limits assumed): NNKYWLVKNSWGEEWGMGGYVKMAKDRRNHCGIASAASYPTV
Numbers stand for hits; – = inactive; ? = inconclusive; · = no result shown.

SMILES | Hsp90 inh | CatS inh | Htt clearance | CatB inh | CatB mixtures | CatL inh
CNC(=O)[C@H]1O[C@@H](n2cnc3c(NCc4ccc(N)cc4)ncnc32)C(O)[C@H]1O (stereo partly drawn) | – | · | · | · | · | ·
COc1ccccc1NS(=O)(=O)c1cccc2cccnc12 | – | – | · | – | – | ·
c1ccc2[nH]c(CSc3ncnc4c3oc3ccccc34)nc2c1 | – | – | 75 | – | – | –
O=C1c2c(O)cc(O)cc2OC(c2ccc(O)c(O)c2)C1O (stereo not drawn) | 71 | · | · | · | · | ·
CC(=O)SC1CC2=CC(=O)CC[C@]2(C)C2CC[C@@]3(C)C(CC[C@@]34CCC(=O)O4)C12 (stereo partly drawn) | – | · | · | · | · | ·
Cc1cc(Cl)c(S(=O)(=O)N2CCCCCC2)cc1OCC(N)=O | – | – | – | – | – | –
COC(=O)n1c(=O)oc2cc(S(=O)(=O)N3CCOCC3)ccc21 | – | – | · | – | – | –
N#C/C(=C\c1ccc(O)c(O)c1)C(=O)NCCCc1ccccc1 | 68 | – | · | – | – | –
O=C(O)[C@@H]1C[C@H](C(=O)O)N1 | – | · | · | · | · | ·
CN(C)c1nc(N(C)C)nc(N(C)C)n1 | – | – | · | – | – | –
COc1cc(NCCCC(C)N)c2ncccc2c1 (stereo not drawn) | 97 | – | – | – | – | –
FC(F)(F)c1cc(CO[C@H]2CCCN[C@H]2c2ccccc2)cc(C(F)(F)F)c1 | – | · | · | · | · | ·
CC(C)(C)OC(=O)n1ccc2c(NCCCN)ncnc21 | – | · | · | · | · | ·
CCCn1c(SCC(=O)Nc2cc(Cl)ccc2OC)n[nH]c1=O | · | · | – | · | · | ·
O=C(NCc1ccco1)C(Cc1ccccc1)N1C(=O)C2C3C=CC(C3)C2C1=O (stereo not drawn) | – | – | – | – | – | 54
O=C(O)C1CN(CCCP(=O)(O)O)CCN1 (stereo not drawn) | – | · | · | · | · | ·
CCOC(=O)c1ccccc1NC(=O)Cn1cnc2c(cnn2-c2ccc(OC)cc2)c1=O | – | – | 86 | – | – | –
COc1cc(NC(=O)Nc2cccc(C(C)=O)c2)cc(OC)c1OC | – | – | 75 | – | – | –
CC1C(=O)N(C)C(=O)c2nc[nH]c21 (stereo not drawn) | – | · | · | · | · | ·
O=C1O/C(=C/Br)CCC1c1cccc2ccccc12 (stereo not drawn) | – | · | · | · | · | ·
C=Cc1c(C)c2cc3[nH]c(cc4nc(cc5nc(cc1[nH]2)C(C)=C5CCC(=O)O)C(CCC(=O)O)=C4C)c(C)c3C=C | 139 | · | · | · | · | ·
O=C(CSc1n[nH]c(=O)n1C1CC1)Nc1cc(Cl)ccc1Oc1ccccc1 | – | – | 84 | – | – | –
N#C/C(=C\c1ccc(O)c(O)c1)C(=O)c1ccc(O)c(O)c1 | 87 | · | · | · | · | ·
CN(C(=O)c1cccc(C#N)c1)c1nnc(-c2ccccn2)s1 | – | – | – | – | – | –
CN(C(=O)c1ccc(C#N)cc1)c1nnc(-c2ccccn2)s1 | · | · | 80 | · | · | ·
SMILES | Hsp90 inh | CatS inh | Htt clearance | CatB inh | CatB mixtures | CatL inh
CCCCOC(=O)n1c(=O)oc2cc(S(=O)(=O)N3CCCCC3)ccc21 | – | – | 72 | – | – | –
COc1ccc(N2CSC3=C(C#N)C(c4ccc(OC)c(OC)c4)CC(=O)N3C2)c(OC)c1 (stereo not drawn) | 77 | – | – | – | – | –
COc1ccc(Nc2ccnc3ccccc23)cc1 | – | – | 91 | – | – | –
O=C(CSc1nc2c(cnn2-c2ccc(F)cc2)c(=O)[nH]1)N1CCCc2ccccc21 | · | – | – | – | – | –
Nc1nonc1-c1noc(N2CCCCC2)n1 | – | – | · | 24 | – | –
Nc1ncnc2c1nc(Br)n2C1OC2COP(=O)(O)O[C@@H]2C1O (stereo partly drawn) | – | · | · | · | · | ·
OCC(CO)(CO)N=Cc1c(O)ccc2ccccc12 | – | – | – | – | – | –
CC(C)[C@@H]1NC(=O)[C@H](CCCCN)NC(=O)[C@@H](Cc2c[nH]c3ccccc23)NC(=O)[C@H](Cc2ccc(O)cc2)NC(=O)[C@H](C)N(C)C(=O)[C@H](Cc2ccccc2)NC1=O | – | · | · | · | · | ·
COc1cc(NS(=O)(=O)CC(C)C)c2ncccc2c1 | – | · | · | · | · | ·
Cn1cnnc1SCC(=O)c1ccc2c(c1)CCCC2 | 54 | – | · | – | – | ·
COc1cccc(NC2=NCC(=O)N2Cc2cccs2)c1 | · | – | – | – | – | 73
COc1cc(NC(C)=O)c2ncccc2c1 | – | · | · | · | · | ·
O=C(Cc1c[nH]c2ccccc12)OCC(=O)c1ccccc1 | · | · | – | · | · | ·
O=C1C(SCCO)=C(SCCO)C(=O)c2ccccc21 | 89 | · | · | · | · | ·
CN(C)c1nc(SCC#N)nc(N(C)C)n1 | – | – | 72 | – | – | –
CCOC(=O)c1ccccc1NC(=O)Cn1cnc2c(cnn2-c2ccccc2)c1=O | – | – | – | – | – | –
COc1cc(NCCCC(C)O)c2ncccc2c1 (stereo not drawn) | – | · | · | · | · | ·
O=c1c(O)c(-c2ccc(O)c(O)c2)oc2cc(O)cc(O)c12 | 103 | · | · | · | · | ·
COc1cccc(Nc2ncnc3ccccc23)c1 | · | · | – | · | · | ·
N#Cc1nc(N2CCOCC2)nc(N2CCOCC2)n1 | – | 32 | – | – | – | 67
CCOC(=O)NC1(Nc2ccc(Cl)cn2)Oc2ccccc2O1 | 50 | – | · | – | – | –
O=C(C(Cc1ccccc1)N1C(=O)C2C3C=CC(C3)C2C1=O)N1CCCCCC1 (stereo not drawn) | – | – | – | – | – | –
CCCCC/C=C\CC(O)/C=C/c1cccc(CC(O)CCCCO)n1 (stereo not drawn) | – | · | · | · | · | ·
COc1ccc(C2=NO[C@@H]3C(=O)N(c4c(C)cccc4C)C(=O)[C@H]23)cc1OC | 74 | – | – | – | – | –
CCn1cc(C(=O)Nc2nncs2)c(=O)c2cc(F)c(N3CCN(C(=O)c4ccco4)CC3)cc21 | – | – | · | – | – | –
SMILES | Hsp90 inh | CatS inh | Htt clearance | CatB inh | CatB mixtures | CatL inh
Cn1cnnc1SCC(=O)c1ccc2c(c1)OCO2 | · | · | – | · | · | ·
N#C/C(=C\c1c[nH]c2ccccc12)C(=O)c1ccc(O)c(O)c1 | 72 | · | · | · | · | ·
COc1ccccc1NC(=O)CCC(=O)O | – | · | · | 33 | – | –
CCOC(=O)N1CCN(S(=O)(=O)c2ccc(Br)s2)CC1 | – | – | – | – | – | –
CCOC(=O)C1CCCN(S(=O)(=O)c2cc(OCC(N)=O)c(C)cc2Cl)C1 (stereo not drawn) | – | – | 71 | – | – | ·
O=C1C2C3C=CC(C3)C2C(=O)N1CNc1ccc(O)cc1 (stereo not drawn) | 61 | – | · | – | – | –
CCCc1sc(N/N=C/c2ccccn2)nc1-c1ccc(F)cc1 | · | · | 82 | · | · | ·
O=C(Nc1ccccc1C(=O)OCc1nnc(-c2ccccc2)o1)c1ccco1 | – | – | · | – | – | –
O=C(NC1CCCC1)c1noc2c1CCCCC2 | · | · | – | · | · | ·
